Experimental data reported in PubChem BioAssay (EPA / NIEHS).
Activity calls are given as the source filed them. How the source made its calls: active means hit-call score of the fitted dose curve at least 0.9, where 1 is the maximum; inactive means score below 0.9.

assay: ATG_PBREM_CIS: Attagene CIS-FACTORIAL HepG2 Assay for human Phenobarbital-responsive Enhancer Module (PBREM) (AID 2282955); conditions: HepG2 PBREM cis-reporter, Attagene multiplexed transcription; actives raise or lower the signal
Experimental: ATG_CIS is a cell-based, multiplexed-readout assay that uses HepG2, a human liver cell line, with measurements taken at 24 hours after chemical dosing in a 24-well plate.ATG_PBREM_CIS is one of 52 assay component(s) measured or calculated from the ATG_CIS assay. It is designed to make measurements of mRNA induction, a form of inducible reporter, as detected with fluorescence intensity signals by Reverse transcription polymerase chain reaction (RT-PCR) and Capillary electrophoresis technology.Data from the assay component ATG_PBREM_CIS was analyzed into 1 assay endpoint. This assay endpoint, ATG_PBREM_CIS, was analyzed with bidirectional fitting relative to DMSO as the negative control and baseline of activity. Using a type of inducible reporter, measures of mRNA for gain or loss-of-signal activity can be used to understand the reporter gene at the transcription factor-level as they relate to the gene NR1I3. Furthermore, this assay endpoint can be referred to as a primary readout, because this assay has produced multiple assay endpoints where this one serves a reporter gene function. To generalize the intended target to other relatable targets, this assay endpoint is annotated to the nuclear receptor intended target family, where the subfamily is non-steroidal.
Human liver HepG2 cells are transiently transfected with multiple reporter transcription units (MRTUs) in 6-well plates using FuGene 6 reagent (Roche; 3 ml FuGene/1 mg DNA). The MRTU constructs are regulated by a cis-regulating element (promoter). […] A major difference between the CIS and TRANS system is that in CIS activities of endogenous TFs are measured, whereas the TRANS assay evaluates changes in activities of exogenous, chimeric NR-Gal4 proteins. […] At the end of 24 hour incubation, total RNA was isolated using TriZol reagent (Invitrogen). The isolated RNA is then reverse-transcribed using oligo(dT) primer and Mo-MLV reverse transcriptase (Invitrogen) with DNAse I (Ambion) treatment for 30 min. The one-tenth of the produced cDNA was amplified by PCR using Taq DNA polymerase (Invitrogen) and two reporter sequence-specific primers. The PCR products were fluorescently labeled by primer extension with 6-arboxyfluorescein (6-FAM) 5'-labeled reporter sequence-specific primer (2 min at 95 C, 20 s at 68 C and 10 min at 72 C) and these products were digested with 5U of HpaI (New England Biolabs) for 2h at 37 C. The fragments were purified using Qiaquick PCR columns (Qiagen), analyzed on an ABI 3130xL genetic analyzer (Applied Biosystems) with peak positions identified by using a set of X-rhodamine (ROX)-labeled MapMarker1000 molecular weight standards (BioVentures). The raw capillary electrophoresis data was processed using Attagraph software (Attagene).

Row | Compound | outcome | AC50
1 | N#Cc1cc([N+](=O)[O-])ccc1N | inactive | 
2 | CCCCCCCc1ccc(O)cc1 | inactive | 
3 | O=C(O)C(F)(F)C(F)(F)C(=O)O | inactive | 
4 | c1cc2c3c(cccc3c1)CC2 | inactive | 
5 | Cc1cccc(N)c1 | inactive | 
6 | CCCN(CCC)c1c([N+](=O)[O-])cc(C(C)C)cc1[N+](=O)[O-] | inactive | 
7 | Cc1ccc(O)cc1C | inactive | 
8 | CCOC(=O)c1ccccc1N | inactive | 
9 | N#Cc1c(-c2ccc(Cl)cc2)[nH]c(C(F)(F)F)c1Br |  | 0.122 µM (active)
10 | O=C(O)C(F)(OC(F)(F)C(F)(F)C(F)(F)F)C(F)(F)F (stereo not given) | inactive | 
11 | C/C(=N\NC(=O)Nc1cc(F)cc(F)c1)c1ncccc1C(=O)O | inactive | 
12 | N#Cc1ccc(O)cc1 | inactive | 
13 | c1ccc2c(c1)sc1ccccc12 | inactive | 
14 | NNC(N)=S | inactive | 
15 | OCC(F)(F)OC(F)(F)C(F)(F)OC(F)(F)CO | inactive | 
16 | CCOP(=O)(O)C(N)=O | inactive | 
17 | Cc1c([N+](=O)[O-])cc2c(c1[N+](=O)[O-])C(C)(C)CC2(C)C | inactive | 
18 | CC(O)C(F)(F)C(F)(F)F (stereo not given) | inactive | 
19 | CC1(C)CN=C(NN=C(/C=C/c2ccc(C(F)(F)F)cc2)/C=C/c2ccc(C(F)(F)F)cc2)NC1 | inactive | 
20 | Nc1ccc(Sc2ccc(N)cc2)cc1 |  | 100 µM (active)

Row | Compound | outcome | AC50
21 | Oc1ccc(I)cc1 | inactive | 
22 | Nc1cc2c3c(c1)C(c1ccccc1)=N[C@@H](NC(=O)c1cccnc1)C(=O)N3CC2 |  | 41.9 µM (active)
23 | CC1=C(C(=O)Nc2ccccc2)S(=O)(=O)CCO1 | inactive | 
24 | CCCCOCCOP(=O)(OCCOCCCC)OCCOCCCC | inactive | 
25 | CNC(=O)Oc1ccc(N(C)C)c(C)c1 | inactive | 
26 | COC(=O)C(F)(F)C(F)(F)OC(F)(C(F)(F)F)C(F)(F)OC(F)=C(F)F (stereo not given) | inactive | 
27 | ClC(Cl)(Cl)c1ccccc1 | inactive | 
28 | COP(N)(=S)OC | inactive | 
29 | CSC(C)(C)C=NO | inactive | 
30 | COCCOCCO | inactive | 
31 | CC(O)C#N (stereo not given) | inactive | 
32 | Nc1ccc2ccccc2c1 | inactive | 
33 | O=P(OCC(Br)CBr)(OCC(Br)CBr)OCC(Br)CBr (stereo not given) | inactive | 
34 | C=CC(=O)OCC(CC)(COC(=O)C=C)COC(=O)C=C | inactive | 
35 | Nc1ccc(Cl)cc1 | inactive | 
36 | Oc1ccccc1Br | inactive | 
37 | CCOC(=O)c1ccccc1C(=O)OCC | inactive | 
38 | CO/N=C(/C(=O)OC)c1ccccc1COc1ccccc1C | inactive | 
39 | O=C(O)C(F)(F)OC(F)(F)C(F)(F)OC(F)(F)C(=O)O | inactive | 
40 | CCCCc1ccccc1 | inactive | 
